# Records with an inconclusive call do not appear. Some structures have more than one record in an assay (separate samples or runs), and their calls can disagree. Calls of active or inactive are those of the source. Rule for the calls: active = hit-call score of the fitted dose curve at least 0.9, where 1 is the maximum; inconclusive = response in the unintended direction; inactive = score below 0.9.
# Legend:
# [1] = target: Cellular tumor antigen p53 (Homo sapiens) (UniProt P04637); assay: TOX21_p53_BLA_p5_ratio: Tox21 HCT-116 p53 Agonism Beta-lactamase Assay, Ratio, Phase 5 (AID 2283599)
# In short: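 HCT-116 cells carrying a p53-inducible beta-lactamase reporter were seeded at 4000 cells/well and dosed after 5 h with compound in DMSO (217-fold dilution). After 16 h at 37C, CCF4-AM substrate was added for 2 h, and the 460/530 nm emission ratio was scored as gain-of-signal versus DMSO.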
# [2] = target: Cellular tumor antigen p53 (Homo sapiens) (UniProt P04637); assay: TOX21_p53_BLA_p4_ratio: Tox21 HCT-116 p53 Agonism Beta-lactamase Assay, Ratio, Phase 4 (AID 2283601)
# In short: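 HCT116 cells carrying an inducible beta-lactamase reporter were plated at 4000 cells/well, rested 5 h, then exposed to compounds in DMSO (217-fold dilution) for 16 h at 37C. CCF4-AM substrate was loaded 2 h at room temperature; 460/530 nm emission ratio scored gain-of-signal versus DMSO.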
# [3] = TOX21_p53_BLA_p5_viability: Viability Assessment in the Tox21 HCT-116 p53 Agonism Beta-lactamase Assay, Phase 5 (AID 2283600)
# In short: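 Cells were plated at 4000/well, rested 5 h at 37C, then given compounds in DMSO (217-fold dilution) for 16 h at 37C, 5% CO2. Following the CCF4-AM beta-lactamase read, CellTiter-Glo was added and luminescence was read after 30 min at room temperature.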
# Chain of Cellular tumor antigen p53 (Homo sapiens) (P04637 whole entry, looked up): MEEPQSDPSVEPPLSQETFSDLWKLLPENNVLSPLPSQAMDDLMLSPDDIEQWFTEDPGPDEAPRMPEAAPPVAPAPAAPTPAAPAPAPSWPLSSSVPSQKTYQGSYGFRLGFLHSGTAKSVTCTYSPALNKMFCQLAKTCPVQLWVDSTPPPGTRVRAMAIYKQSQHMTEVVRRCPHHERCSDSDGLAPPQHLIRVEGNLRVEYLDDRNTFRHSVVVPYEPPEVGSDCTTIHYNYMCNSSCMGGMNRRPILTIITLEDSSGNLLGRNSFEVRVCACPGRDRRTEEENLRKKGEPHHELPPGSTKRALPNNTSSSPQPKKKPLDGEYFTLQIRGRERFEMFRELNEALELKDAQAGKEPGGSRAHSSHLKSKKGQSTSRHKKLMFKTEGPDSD
smiles,measurement,setting,value
CC1=CCC(=C(C)C)CC1,outcome,[1],inactive
same,outcome,[2],inactive
O=c1cc(-c2ccc(O)cc2)oc2cc(O)cc(O)c12,outcome,[1],inactive
same,outcome,[3],inactive
same,AC50,[2],13.4 µM (active)
same,outcome,[2],inactive
C=C1CC/C=C(\C)CC[C@@H]2[C@@H]1CC2(C)C,outcome,[1],inactive
same,outcome,[2],inactive
CCCCCCC(C)O (configuration not stated),outcome,[2],inactive
CCCCCCCOC(C)=O,outcome,[2],inactive
Cc1cc(N)n(-c2ccccc2)n1,outcome,[2],inactive
CC(=O)OC(C)(C)C,outcome,[2],inactive
CCCCC/C=C\C=C\C(=O)OCC,AC50,[3],47.7 µM (active)
same,AC50,[2],89.9 µM (active)
CC1=CC(O)CC(C)(C)C1 (configuration not stated),outcome,[3],inactive
same,outcome,[2],inactive
O=S(=O)(O)c1cc(S(=O)(=O)O)c2c(N=Nc3ccccc3)c(O)ccc2c1,outcome,[3],inactive
same,outcome,[2],inactive
CCCCCCCCCCCCOCCOS(=O)(=O)O,outcome,[3],inactive
same,outcome,[2],inactive
CCO[Si](CC)(OCC)OCC,outcome,[3],inactive
same,outcome,[2],inactive

# Reference: PubChem BioAssay (EPA / NIEHS)
